Experimental data reported in PubChem BioAssay AID1345085 (National Center for Advancing Translational Sciences (NCATS), 2018).
Results filed as inconclusive are left out. Activity calls are given as the source filed them. Calls follow the shape of the dose curve; as a rule, active = well fitted cell-killing curve with a large enough effect; inconclusive = small, poorly fitted or top-dose-only effect, or effect the other way; inactive = no such curve, though single readings can be large or run the other way.

System: PA-1
Test: Confirmatory qHTS for gynecologic anti-cancer compounds from libraries of approved drugs and bioactive compounds; also: nearly all actives have a fitted effect of over 55% in size
Conditions: gynecologic cancer cell panel viability, ATPlite luminescence, 48 h; series mostly up to 57.6 µM
Outline: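 Viability is measured as ATP-dependent luciferase light using ATPlite, read 15 min after reagent addition at room temperature. Compounds, in DMSO, span 57.5 uM down to 0.977 nM over 11 threefold steps for 48 h.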
Potency is read from the fitted curve at half-maximal effect.

Row | Compound | Potency
1 | O=C(CCCCCCC(=O)Nc1ccccc1)NO | 1.37 µM (active)
2 | CNc1nc(Nc2ccc(C(=O)N3CCOCC3)cc2OC)ncc1Cl | inactive
3 | CN1CCN(CCOc2cc(OC3CCOCC3)c3c(Nc4c(Cl)ccc5c4OCO5)ncnc3c2)CC1 | 19.3 µM (active)
4 | Nc1ccccc1NC(=O)c1ccc(CNC(=O)OCc2cccnc2)cc1 | 1.53 µM (active)
5 | CN(C)c1ccc(-c2nc3ncc(Cl)c(N4CCN(CC(=O)Nc5nccs5)CC4)c3[nH]2)cc1 | 3.35 µM (active)
6 | CC(=O)NCC(=O)N1C2CCC1c1cc(Nc3ncc(C(F)(F)F)c(NC4CCC4)n3)ccc12 (stereo not given) | 0.685 µM (active)
7 | Nc1ccccc1NC(=O)c1ccc(CNc2nccc(-c3cccnc3)n2)cc1 | 1.09 µM (active)
8 | COc1ccc2c(c1)c(CC(=O)O)c(C)n2C(=O)c1ccc(Cl)cc1 | 27.3 µM (active)
9 | Cc1cc(C(=O)N2CCN(c3cccc(Cl)c3)CC2)n(-c2ccccc2)n1 | 3.43 µM (active)
10 | COc1cc(-c2nn(C3CCC(N4CCN(C(C)=O)CC4)CC3)c3ncnc(N)c23)ccc1NC(=O)c1cc2ccccc2n1C (stereo not given) | 30.6 µM (active)
11 | Cc1cc(Nc2cc(N3CCN(C)CC3)nc(Sc3ccc(NC(=O)C4CC4)cc3)n2)n[nH]1 | 2.17 µM (active)
12 | NC(=O)c1cnc(-c2ccc(C3(N)CCC3)cc2)c(-c2ccccc2)c1 | 27.3 µM (active)
13 | CN(C)CC/C=C1\c2ccccc2COc2ccccc21 | inactive
14 | CCCCc1nc2cc(/C=C/C(=O)NO)ccc2n1CCN(CC)CC | 0.385 µM (active)
15 | Cc1cc(Nc2nc(N[C@@H](C)c3ncc(F)cn3)ncc2Cl)n[nH]1 | 3.85 µM (active)
16 | Cc1cnc(CNC(=O)c2c(=O)c3ccc(N4CCCN(C)CC4)nc3n3c2sc2ccccc23)cn1 | 1.11 µM (active)
17 | Cc1cc(Nc2cc(N3CCN(C)CC3)nc(/C=C/c3ccccc3)n2)n[nH]1 | 3.85 µM (active)
18 | CC(C)n1c(/C=C/[C@@H](O)C[C@@H](O)CC(=O)O)c(-c2ccc(F)cc2)c2ccccc21 | 24.3 µM (active)

Row | Compound | Potency
19 | COc1cc2c(Oc3ccc(-c4cnc(Nc5ccc(F)cc5)n(C)c4=O)cc3F)ccnc2cc1OCCCN1CCOCC1 | 21.7 µM (active)
20 | CC(C)C[C@H](NC(=O)[C@H](CCc1ccccc1)NC(=O)CN1CCOCC1)C(=O)N[C@@H](Cc1ccccc1)C(=O)N[C@@H](CC(C)C)C(=O)[C@@]1(C)CO1 | 2.43 µM (active)
21 | CCOc1cc2ncc(C#N)c(Nc3ccc(F)c(Cl)c3)c2cc1NC(=O)/C=C/CN(C)C | 17.2 µM (active)
22 | COc1ccc2cc3[n+](cc2c1OC)CCc1cc2c(cc1-3)OCO2 | 0.968 µM (active)
23 | Cc1ccc(C(=O)N(CCCN)C(c2nc3cc(Cl)ccc3c(=O)n2Cc2ccccc2)C(C)C)cc1 (stereo not given) | 0.0172 µM (active)
24 | CNC(=O)c1ccccc1Nc1nc(Nc2ccc(N3CCOCC3)cc2OC)ncc1Cl | 1.72 µM (active)
25 | Cc1cnc(Nc2ccc(OCCN3CCCC3)cc2)nc1Nc1cccc(S(=O)(=O)NC(C)(C)C)c1 | 4.32 µM (active)
26 | COc1cc(Nc2ncc(F)c(Nc3ccc4c(n3)N(COP(=O)(O)O)C(=O)C(C)(C)O4)n2)cc(OC)c1OC | 9.68 µM (active)
27 | COC(C(=O)N1Cc2[nH]nc(NC(=O)c3ccc(N4CCN(C)CC4)cc3)c2C1)c1ccccc1 (stereo not given) | 7.69 µM (active)
28 | O=C1NC(=O)C(c2cnc3ccccn23)=C1c1cn2c3c(cccc13)CN(C(=O)N1CCOCC1)CC2 | 10.9 µM (active)
29 | C[C@@H](Oc1cc(-c2cnn(C3CCNCC3)c2)cnc1N)c1c(Cl)ccc(F)c1Cl | 6.85 µM (active)
30 | Cc1cnc(Nc2cccc(CN3CCOCC3)c2)nc1Nc1cccc(S(=O)(=O)NC(C)(C)C)c1 | 3.85 µM (active)
31 | CC[C@H](CC#N)OC(=O)N[C@@H](C)c1cccc(NC(=O)Nc2ccc(-c3cnco3)c(OC)c2)c1 | 0.217 µM (active)
32 | Cc1ccc(C(=O)Nc2ccc(Oc3cc4cnn(C)c4cc3-c3cn[nH]c3)c(F)c2)c(=O)n1-c1ccc(F)cc1 | 10.9 µM (active)
33 | Cc1ccn(-c2ccc(-c3ncco3)cc2)c(=O)c1-c1ccc2nc(N)ncc2c1 | 27.3 µM (active)
34 | CCCC(Nc1nc(-c2ccc(NC(=O)NCC)c(OC)c2)ncc1C)c1cccnc1 (stereo not given) | 0.137 µM (active)
35 | CCCCc1oc2ccc(NS(C)(=O)=O)cc2c1C(=O)c1ccc(OCCCN(CCCC)CCCC)cc1 | 27.3 µM (active)
